In PubChem BioAssay:
Calls of active or inactive are those of the source.

How the values were obtained:
[1] = tested on: Human papillomavirus type 1a protein E7 (residues 44-93); assay: HPV1a E7 fragment binders on microarrays, primary screen, biochemical, small-molecule microarray, residues 44-93, 635 nm fluorescence (AID 1108); details: small-molecule microarray binding, fluorescence 635 nm; higher = more signal;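 further: E7 fragment applied at 1 µg/mL in TBST for 1 h at 4 C; score combines spot fluorescence with its signal to noise ratio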
[2] = modulators of HCV replicon luciferase signal, primary screen, HCV replication inhibitor project, Huh7 cells, luciferase reporter (AID 1109); details: 48 h, higher = more signal;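 further: huh7 hepatoma cells harbouring a luciferase neomycin HCV replicon reporter; luciferase luminescence as measure of HCV replicon replication; test concentration not given here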
[3] = molecular target: Left-right determination factor 2 (Homo sapiens) (UniProt O00292); assay: LEFTY2 binders on small-molecule microarrays, primary screen, biochemical, small-molecule microarray, 635 nm fluorescence scan (AID 1110); details: LEFTY2 binding, higher = more signal
Left-right determination factor 2 (Homo sapiens), sequence (O00292 whole entry, looked up): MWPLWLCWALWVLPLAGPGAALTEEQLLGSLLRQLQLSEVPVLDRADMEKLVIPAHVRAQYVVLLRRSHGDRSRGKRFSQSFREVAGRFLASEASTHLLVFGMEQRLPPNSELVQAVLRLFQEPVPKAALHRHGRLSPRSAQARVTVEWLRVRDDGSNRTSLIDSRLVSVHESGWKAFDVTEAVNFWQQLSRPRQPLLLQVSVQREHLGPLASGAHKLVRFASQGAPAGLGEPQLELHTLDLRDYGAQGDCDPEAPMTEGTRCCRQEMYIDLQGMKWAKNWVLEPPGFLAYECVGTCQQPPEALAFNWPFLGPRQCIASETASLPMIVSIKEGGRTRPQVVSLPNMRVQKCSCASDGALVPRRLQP

[4] = molecular target: Calmodulin-1 (Homo sapiens) (UniProt P0DP23); assay: CALM1 binders on microarrays, EGTA buffer, profiling panel, biochemical, small-molecule microarray, Cy5-labelled CALM1 (AID 1111); details: Cy5-CALM1 binding fluorescence, higher = more signal;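 further: labelled calmodulin applied in Tris saline Tween buffer holding calcium plus EGTA and DTT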
[5] = molecular target: Calmodulin-1 (Homo sapiens) (UniProt P0DP23); assay: calcium-bound CALM1 binders on microarrays, profiling panel, artefact control for SMM control-protein annotation, biochemical, small-molecule microarray, Cy5-labelled CALM1, plus calcium (AID 1112); details: Cy5-CALM1 binding fluorescence, higher = more signal;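 further: score merges spot fluorescence with signal to noise from triplicate slides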
[6] = small-molecule microarray binders of probe aWnt5a, primary screen, biochemical, biotinylated probe, 635/667 nm fluorescence (AID 1113); details: higher = more signal;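 further: score merges 667 nm fluorescence intensity with signal-to-noise per printed feature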
[7] = small-molecule microarray binders of probe aShh, primary screen, biochemical, biotinylated probe, 635/667 nm fluorescence (AID 1114); details: higher = more signal;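 further: probe is biotin-labelled aShh protein from a stem cell growth factor screen; measures binding of labelled protein to compounds printed on the slide; score merges feature fluorescence at 667 nm with signal-to-noise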
[8] = small-molecule microarray binders of probe aNog, primary screen, biochemical, biotinylated probe, 635/667 nm fluorescence (AID 1115); details: higher = more signal;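 further: probe is biotinylated aNog protein used at 0.15 µg/mL for 1 h at 4 C; z-score combines 667 nm fluorescence of each spot with its signal to noise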
[9] = molecular target: Torsin-1A-interacting protein 1 (Homo sapiens) (UniProt Q5JTV8); assay: LAP1 binders from COS7 cell lysate, primary screen, small-molecule microarray, 635/667 nm fluorescence (AID 1116); details: COS7-hLAP1 lysate binding, 635 nm fluorescence, higher = more signal
Torsin-1A-interacting protein 1 (Homo sapiens), sequence (Q5JTV8 whole entry, looked up): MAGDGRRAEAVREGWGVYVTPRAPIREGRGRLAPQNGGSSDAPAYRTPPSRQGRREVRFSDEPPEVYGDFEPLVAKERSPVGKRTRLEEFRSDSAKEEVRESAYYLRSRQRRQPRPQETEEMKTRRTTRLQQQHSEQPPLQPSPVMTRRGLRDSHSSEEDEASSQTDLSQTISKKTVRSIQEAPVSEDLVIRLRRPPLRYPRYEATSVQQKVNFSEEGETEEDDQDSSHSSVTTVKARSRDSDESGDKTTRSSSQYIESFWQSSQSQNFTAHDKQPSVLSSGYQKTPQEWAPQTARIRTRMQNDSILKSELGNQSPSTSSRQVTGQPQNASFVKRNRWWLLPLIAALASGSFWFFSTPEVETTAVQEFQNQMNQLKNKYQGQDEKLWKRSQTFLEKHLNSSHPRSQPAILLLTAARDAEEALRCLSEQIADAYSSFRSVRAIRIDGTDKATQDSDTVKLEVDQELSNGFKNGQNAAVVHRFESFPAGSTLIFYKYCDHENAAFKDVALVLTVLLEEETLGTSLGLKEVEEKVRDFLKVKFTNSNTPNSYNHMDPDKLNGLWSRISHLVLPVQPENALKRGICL

[10] = molecular target: Alpha-bungarotoxin (Bungarus multicinctus) (UniProt P60615); assay: alpha-bungarotoxin binders on microarray, profiling panel, artefact control for SMM control protein annotation, biochemical, small-molecule microarray, Alexa647 label, 635/667 nm fluorescence (AID 1117); details: alpha-BTX-A647 binding fluorescence, higher = more signal
Alpha-bungarotoxin (Bungarus multicinctus), sequence (P60615 whole entry, looked up): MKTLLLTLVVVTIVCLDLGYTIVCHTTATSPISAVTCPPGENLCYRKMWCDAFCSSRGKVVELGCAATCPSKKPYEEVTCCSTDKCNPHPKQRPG

Albumin (Bos taurus) = Albumin (Bos taurus) (UniProt P02769); assay: bovine serum albumin binders on microarray, profiling panel, artefact control for SMM control protein annotation, biochemical, small-molecule microarray, Alexa647 label, 635/667 nm fluorescence (AID 1118); details: BSA-A647 binding, fluorescence 635 nm, higher = more signal;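 further: score merges 667 nm emission intensity and signal-to-noise per printed compound spot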
Albumin (Bos taurus), sequence (P02769 whole entry, looked up): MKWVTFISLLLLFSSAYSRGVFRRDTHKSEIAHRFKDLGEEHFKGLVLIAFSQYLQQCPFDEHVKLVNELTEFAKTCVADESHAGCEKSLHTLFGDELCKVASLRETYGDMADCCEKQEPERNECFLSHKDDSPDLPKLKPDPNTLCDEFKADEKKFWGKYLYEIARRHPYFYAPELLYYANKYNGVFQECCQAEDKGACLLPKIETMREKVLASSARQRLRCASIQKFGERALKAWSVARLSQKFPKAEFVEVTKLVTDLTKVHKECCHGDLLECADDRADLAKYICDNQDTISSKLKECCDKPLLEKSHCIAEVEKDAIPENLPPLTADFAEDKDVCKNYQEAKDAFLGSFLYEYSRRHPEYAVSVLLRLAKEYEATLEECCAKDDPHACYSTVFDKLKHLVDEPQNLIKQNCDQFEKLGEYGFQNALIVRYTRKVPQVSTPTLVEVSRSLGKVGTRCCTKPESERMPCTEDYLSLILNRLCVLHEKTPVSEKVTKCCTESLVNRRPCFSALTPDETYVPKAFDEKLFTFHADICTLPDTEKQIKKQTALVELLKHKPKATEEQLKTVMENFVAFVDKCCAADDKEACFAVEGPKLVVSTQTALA

[11] = small-molecule microarray binders of probe aXIP, primary screen, biochemical, NeuroSMM set, 635/667 nm fluorescence (AID 1119); details: higher = more signal, called active from +8 up or from −8 down;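 further: probe is the protein aXip251-270 applied at 1 µg/mL to compound-printed slides; binding of probe to printed compounds measured as 667 nm fluorescence plus signal to noise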
[12] = small-molecule binders of probe aNOTCH3, primary screen, biochemical, small-molecule microarray, 635/667 nm fluorescence (AID 1120); details: higher = more signal;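 further: probe is a biotin-tagged antibody raised against NOTCH3 rather than NOTCH3 protein; score merges spot fluorescence near 667 nm with spot signal to noise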
[13] = small-molecule binders of probe aNOTCH2, primary screen, biochemical, small-molecule microarray, 635/667 nm fluorescence (AID 1121); details: higher = more signal;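 further: score merges feature fluorescence read at 667 nm with its signal to noise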
[14] = molecular target: Carbonic anhydrase 2 (Homo sapiens) (UniProt P00918); assay: CAII small-molecule binders, profiling panel, biochemical, small-molecule microarray, Alexa647-labelled CAII (AID 1122); details: CAII-A647 binding fluorescence, higher = more signal
[15] = COS7 lysate on small-molecule microarray, probe aHis, 635 nm (AID 1123); details: COS7 cell lysate, fluorescence, higher = more signal;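 further: z-score combines 667nm fluorescence intensity with signal-to-noise per printed compound spot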
[16] = compound binding in COS7 lysate, probe aLAP1, primary screen, cell lysate, small-molecule microarray (AID 1124); details: probe aLAP1, fluorescence, higher = more signal;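 further: lysate comes from COS7 cells expressing LAP1 and is applied at 0.3 µg/mL; score merges spot fluorescence near 667 nm with signal-to-noise over triplicate slides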
Sam68 (KHDRBS1) = assay: Sam68 small-molecule binders, primary screen, biochemical, small-molecule microarray, 635 nm fluorescence (AID 1125); details: small-molecule microarray binding, higher = more signal;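 further: score merges 667 nm channel intensity with signal to noise over triplicate slides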
[17] = tested on: Chordin-like protein 2 (CHRDL2); assay: CHRDL2 small-molecule binders, primary screen, biochemical, small-molecule microarray, 635 nm fluorescence (AID 1126); details: small-molecule microarray binding, fluorescence 635 nm; higher = more signal;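 further: printed compound slides probed with Chrdl2 protein at 4 µg/mL for 1 h at 4 C; score merges 667 nm emission intensity with signal to noise over three replicate slides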
[18] = molecular target: Concanavalin-A (Canavalia ensiformis) (UniProt P02866); assay: ConA small-molecule binders, primary screen, artefact control for SMM control protein annotation, biochemical, small-molecule microarray, Alexa647 label, 635 nm (AID 1127); details: ConA-A647 binding fluorescence, higher = more signal;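 further: z combines 667 nm emission intensity with signal-to-noise across three replicate slides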
Concanavalin-A (Canavalia ensiformis), sequence (P02866 whole entry, looked up): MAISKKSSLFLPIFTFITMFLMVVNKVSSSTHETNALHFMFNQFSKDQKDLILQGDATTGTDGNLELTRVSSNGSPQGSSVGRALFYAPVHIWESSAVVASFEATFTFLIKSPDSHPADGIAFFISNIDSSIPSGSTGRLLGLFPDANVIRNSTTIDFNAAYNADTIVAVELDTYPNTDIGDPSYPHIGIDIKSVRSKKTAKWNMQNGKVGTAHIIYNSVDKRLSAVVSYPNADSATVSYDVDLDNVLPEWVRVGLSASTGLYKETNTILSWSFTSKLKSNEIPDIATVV

SMILES | composite z-score [1] | z-score [2] | composite z-score [3] | composite z-score [4] | composite z-score [5] | composite z-score [6] | composite z-score [7] | composite z-score [8] | composite z-score [9] | composite z-score [10] | composite z-score (Albumin (Bos taurus)) | composite Z-score [11] | composite z-score [12] | composite z-score [13] | composite z-score [14] | composite z-score [15] | composite z-score [16] | composite z-score (Sam68 (KHDRBS1)) | composite z-score [17] | composite z-score [18]
COC(=O)C(CC#Cc1ccc2c(c1)[C@]1(C(=O)N2)[C@H](c2ccccc2OCCO)N2[C@H](c3ccccc3)[C@H](c3ccccc3)OC(=O)[C@H]2[C@@H]1C(=O)N1CCc2cc(OC)c(OC)cc2C1)C(=O)OC | 1.37 | -1.68 | 0.541 | 0.0823 | -0.34 | -0.117 | -0.0626 | -0.259 | 1.68 | 0.647 | 0.185 | 0.0296 (inactive) | 0.172 | -0.14 | 0.661 | 1.19 | 0.653 | 1.29 | 0.618 | 0.914
O=C(NC1CC1)[C@@H]1c2ccccc2C(=O)N(Cc2ccc(OC(F)(F)F)cc2)[C@H]1c1ccc(CO)cc1 | 1.13 | -1.06 | 0.108 | 0.168 | 1.06 | -0.0758 | -0.0735 | -0.399 | -0.436 | -0.258 | 0.22 | 0.061 (inactive) | -0.1 | -0.0974 | 0.642 | 1.41 | -0.169 | 0.932 | -0.584 | -0.037
C=CCOC(=O)[C@H]1[C@@H]2C(=O)O[C@@H](c3ccccc3)[C@@H](c3ccccc3)N2[C@@H](c2ccc(OCCOC(=O)[C@@H]3C[C@@H]4C(=O)N[C@@H](CCCCNC(C)=O)C(=O)N4[C@@H]3c3cccc(OCCO)c3)cc2)[C@]12C(=O)Nc1ccccc12 | 0.843 | -1.48 | 0.781 | 0.258 | 0.121 | -0.124 | 0.147 | 0.254 | 0.439 | -0.0506 | -0.623 | 1.36 (inactive) | 0.116 | -0.0704 | 0.501 | 2.07 | 0.352 | 1.29 | 0.751 | 1.2
CCCC[C@H]1OB(O)C[C@H]2C1=C(COc1ccccc1)C[C@H]1C(=O)C=CC(=O)[C@H]12 | 0.0194 | -1.36 | 0.406 | -0.415 | -0.68 | -0.152 | -0.283 | -0.295 | 0.0135 | -0.388 | -0.339 | 0.229 (inactive) | -0.0333 | -0.0942 | -0.173 | -0.145 | -0.317 | 0.564 | 0.647 | 0.315
CCCN1C(=O)[C@]2(CCC(=O)OC(C)(C)C)N=C(c3ccc(OCCCO)cc3)O[C@@H]2c2ccccc21 | 1.17 | -2.87 | -0.399 | -0.0977 | -0.148 | -0.124 | 0.0469 | 0.175 | 3.34 | 0.28 | 0.151 | -0.12 (inactive) | -0.0044 | -0.0732 | 0.2 | 1.42 | 0.651 | 0.8 | 0.405 | 1.03
CC(C)NC(=O)[C@@]1(C)c2ccccc2C(=O)N(Cc2ccccc2)[C@H]1c1ccc(CO)cc1 | 0.864 | -0.957 | -1.47 | -0.155 | -0.672 | -0.0819 | -0.209 | -0.45 | -0.922 | 0.386 | 0.489 | -0.621 (inactive) | -0.432 | -0.153 | 0.692 | 1.86 | 0.329 | 0.696 | -1.6 | 0.537
O=C(NCCN1CCOCC1)[C@@H]1c2ccccc2C(=O)N(Cc2ccc(OC(F)(F)F)cc2)[C@H]1c1ccc(CO)cc1 | 1.25 | -1.29 | -0.622 | 0.749 | 0.337 | -0.11 | 0.0756 | 0.99 | 1.19 | 0.0007 | 0.816 | -0.265 (inactive) | -0.0976 | -0.0429 | 0.761 | 1.64 | -0.195 | 0.686 | -1.49 | -0.159
C=C(CCCC)C(=O)CC[C@@H](OC(=O)c1ccccc1-c1ccccc1C(=O)O)c1ccccc1OCCO | 1.19 | -2.84 | 0.0268 | 0.525 | -0.954 | -0.096 | -0.0904 | -0.147 | 2.43 | 0.16 | 0.269 | -0.136 (inactive) | -0.207 | -0.14 | 0.626 | -0.467 | 0.712 | 0.523 | 0.492 | 1.05
CC(C)c1nc2cc(Br)ccc2c(=O)o1 | 1.32 | -0.559 | 0.371 | 2 | 0.93 | -0.0367 | -0.427 | 0.418 | 1.61 | 0.868 | 0.915 | 0.19 (inactive) | 0.0493 | -0.0424 | 0.738 | 0.92 | 0.0912 | 0.711 | -0.552 | 1.09
C#CCN1[C@@H](Cc2ccccc2)C(=O)O[C@H](Cc2ccccc2)[C@@H]1/C=C/C1CC1 | 0.805 | -2.28 | 0.137 | -0.63 | -0.717 | -0.118 | -0.0337 | -0.196 | 0.436 | 0.456 | -0.215 | 0.196 (inactive) | 0.0999 | -0.126 | 0.486 | 0.92 | -0.103 | 0.713 | 0.646 | -0.741
